# Sampled rows, rich in hits. Any-hit rate of the full collection: about 5.7%.
# NPSR antag – blocks cAMP signaling of the human neuropeptide S receptor; CHO-NPSR cells, cAMP TR-FRET, antagonist mode; AID 1461; 1% of 220,000 active; Potency, µM (titrated, usually from 38.3 µM), inactives show top-dose activity change, negative = inhibition, actives largely listed as inhibitors; Q6W5P4; also: nearly all actives have a fitted effect of over 50% in size
# Gal4-VP16 FLuc – Gal4-VP16 reporter inhibition counter-screen. Drosophila S2 Gal4-VP16 UAS-luciferase, luminescence, 20 h. Potency, µM (top dose mostly 53.6 µM), for the others: at the highest dose activity, negative = inhibition, actives largely listed as inhibitors. 3.5% of 310,000 active. AID 2546;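 also: Gal4-VP16 expression switched on by copper sulfate through the metallothionein promoter; nearly all actives have a fitted effect of over 50% in size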
# RORg inh – ROR gamma (mouse) transcription inhibition | P51450 | 5.4% of 310,000 active | Drosophila S2 Gal4-RORgamma UAS-luciferase reporter, 20 h | Potency, µM (highest dose often 53.6 µM), for the others: at the highest dose activity change, negative = inhibition, actives largely listed as inhibitors; also: nearly all actives have a fitted effect of over 60% in size
# Target sequence (P51450 whole entry, looked up, the tested form may be a part): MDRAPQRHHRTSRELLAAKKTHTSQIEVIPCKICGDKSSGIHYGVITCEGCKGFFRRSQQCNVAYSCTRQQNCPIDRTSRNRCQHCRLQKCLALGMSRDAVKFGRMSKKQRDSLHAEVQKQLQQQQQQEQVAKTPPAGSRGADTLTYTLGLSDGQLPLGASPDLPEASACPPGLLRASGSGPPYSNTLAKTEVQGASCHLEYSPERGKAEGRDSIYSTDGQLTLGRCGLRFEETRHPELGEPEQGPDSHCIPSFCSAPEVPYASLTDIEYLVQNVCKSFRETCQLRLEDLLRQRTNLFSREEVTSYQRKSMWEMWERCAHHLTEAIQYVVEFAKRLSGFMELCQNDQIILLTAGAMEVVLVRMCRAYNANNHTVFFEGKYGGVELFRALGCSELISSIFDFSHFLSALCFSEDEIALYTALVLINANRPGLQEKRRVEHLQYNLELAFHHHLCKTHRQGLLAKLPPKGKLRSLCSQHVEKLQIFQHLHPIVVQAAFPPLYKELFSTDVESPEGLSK
#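 Using a luciferase readout, inhibitors were identified by reduced reporter activity in Drosophila cells coexpressing a copper-inducible Gal4–ROR gamma fusion and UAS-driven Photinus luciferase, incubated 20 hr after 700 uM copper sulfate.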
# B2AR arrestin – agonists driving beta-arrestin recruitment to human beta2-adrenergic receptor. 0.02% of 330,000 active. P07550. beta-arrestin recruitment to beta2AR, cell-based reporter. Potency, µM (top dose mostly 46.1 µM), inactives show at the top dose activation, most hits filed as activators;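 also: 0% = DMSO controls and full agonism = EC100 isoproterenol or metaproterenol; nearly all actives have a fitted effect of over 65% in size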
# The depositor's hits bear a star; ? = inconclusive; nt = no result given; ! = a repeat was not active; [ ] = remark or other dose. Calls follow the shape of the dose curve; as a rule, active = well fitted curve in the direction sought with a large enough effect; inconclusive = small, poorly fitted or top-dose-only effect, or another doubt; inactive = no such curve, though single readings can be large; an effect the other way counts as inactive or inconclusive. Unless noted, % is scaled to controls: 0 for no effect and ±100 for the full control effect; potency is read from the fitted curve at half-maximal effect.
SMILES,NPSR antag,Gal4-VP16 FLuc,RORg inh,B2AR arrestin
Oc1oc(-c2cccc3ccccc23)nc1/C=N/c1nccs1,-19.4%,12.6µM*,8.91µM*,14.6%
O=C(c1ccc(Cl)cc1)c1ccc(OCC(=O)N2CCOCC2)cc1,1.5%[46.1 µM],11.2µM*,?,-1.0%
COc1ccc(CCN=C(N)NS(=O)(=O)c2cc(F)ccc2F)cc1,nt,5.3%,-5.3%,-0.5%
O=[N+]([O-])c1cccc(C=Nc2cccc3ccccc23)c1O,nt,-16.2%,1.58µM*,-0.5%
Fc1ccc(-c2n[nH]c(=S)n2-c2ccc3c(c2)OCCO3)cc1,22.8%,-25.4%,12.6µM*,0.1%
CC1CCCC(NC(=O)COC(=O)c2n[nH]c3ccccc23)C1C (centres undefined),nt,nt,nt,0.3%
COc1cccc(Cn2c(=O)c(-c3cccs3)nc3cnc(N4CCN(C)CC4)nc32)c1,nt,-1.8%,-24.2%,nt
CCOC(=O)C1=C(SCC)c2cc3c(n2C1=O)CCCC3,12.6µM*,20.3%,?,-0.7%
CCOc1c(Cl)cc(CNCC(C)C)cc1OC,-18.9%[46.1 µM],-0.5%,-20.7%,0.0%
CCOC(=O)c1ccc(NC(=O)CCc2nc(-c3ccc(C)cc3)no2)cc1,-18.9%[46.1 µM],7.94µM*,?,-1.1%
Cc1nn(-c2ccccc2)c(C)c1NS(=O)(=O)c1ccccc1,-10.8%[46.1 µM],?,?,0.2%
O=C(NCCc1ccccc1C(F)(F)F)C1CCC(=O)N(C2CC2)C1 (centres undefined),nt,1.8%,-38.9%,-0.2%
Oc1ccc(CN2CCC(Cc3ccccc3)CC2)c2cccnc12,-23.3%,4.47µM*,2.24µM*,0.1%
Cc1ccc(S(=O)(=O)NCc2ccccn2)c(C)c1,nt,4.1%,?,-1.1%
O=C(NCC(c1ccccc1)N1CCCC1)C1CCN(C(=O)Nc2ccccc2)CC1 (centres undefined),nt,nt,nt,-0.1%
Cc1cc(C)c(S(=O)(=O)Nc2ccc3c4c(cccc24)CC3)c(C)c1,?,?,11.2µM*,-0.8%
Cc1cc(F)ccc1NCC(=O)Nc1ccccc1Br,-28.4%[46.1 µM],-4.7%,?,-0.8%
O=C(CS(=O)(=O)c1ccccc1)c1ccc2c(c1)OCCO2,-4.3%[46.1 µM],?,?,-0.4%
Cc1[nH]n(-c2ccccc2)c(=O)c1N=Nc1ccccc1,-25.9%,?,20.2%,0.2%
CN(C)c1ccc(-c2cc(N(C)Cc3ccco3)ncn2)cc1,nt,-28.7%,?,nt
Cc1cccc(NC(=S)N2N=CCC2c2ccccc2)c1 (centres undefined),1.3%[46.1 µM],?,0.0%,2.7%
Cc1cc2ncc(-c3ncc(C(F)(F)F)cc3Cl)cn2n1,1.9%[46.1 µM],10µM*,7.94µM*,0.1%
COc1cccc(NC(=S)NCc2ccccc2)c1,nt,8.91µM*,10µM*,-0.4%
O=c1c2cccnc2[nH]c(=S)n1CCCN1CCN(c2ccccc2F)CC1,-1.0%[46.1 µM],-7.8%,2.24µM*,4.4%
COC1OC2COC(c3ccccc3)OC2C(O)C1O (centres undefined),nt,-1.0%,?,nt
SMILES,NPSR antag,Gal4-VP16 FLuc,RORg inh,B2AR arrestin
COc1cccc(-n2nnnc2SCC(=O)Nc2nc3c(s2)CCCC3)c1,1.8%[46.1 µM],8.91µM*,3.16µM*,5.3%
COc1ccc(/C=C(/C(=O)c2cccs2)N2C=CC=CC2=C(C#N)C#N)cc1,?,2.82µM*,2.24µM*,8.4%
Cc1cc(OC(F)F)ccc1NC(=S)NC1CCCC1,nt,7.08µM*,2.51µM*,0.3%
Cc1ccc(/C=C2\Sc3ccccc3C2=O)s1,-11.7%[46.1 µM],?,11.2µM*,0.1%
C[C@@H](C[C@@H](O)[C@H](O)C(C)(C)O)[C@@H]1CC[C@]2(C)C3=CC[C@H]4C(C)(C)C(=O)CC[C@]4(C)[C@H]3CC[C@@]12C,-55.4%,?,4.47µM*,-0.3%
O=C(Cn1nnc(-c2ccccc2)n1)N/N=C/c1cccc([N+](=O)[O-])c1O,12.4%,?,1.78µM*,-0.1%
O=c1cccc2n1Cc1cc3ccccc3nc1-2,-6.2%,-7.4%,-29.0%,3.9%
COc1ccc(N2C3=C(CC4=C2CCCC4=O)C(=O)CCC3)cc1,-29.4%,-19.0%,-25.1%,-0.1%
CNC(=O)N(O)C1N(/N=C/c2cc(Br)ccc2O)C(=S)SC1(C)C (centres undefined),nt,?,15.8µM*,0.2%
N#Cc1ccc(CN2CCC3(CC2)CCN(C(=O)c2ccco2)CC3)cc1,nt,-6.6%,-16.9%,nt
Cc1cccc(C)c1NC(=S)Nc1ccc(Cl)c(Cl)c1,-22.2%,?,6.31µM*,-0.2%
N#CCCn1cc(C(=O)N2CCOCC2)c(-c2ccc3c(c2)OCCO3)n1,17.8%,-3.8%[10 µM],-2.0%,0.5%
Oc1ccccc1N=Nc1nc(-c2ccccc2)c(-c2ccccc2)[nH]1,?,3.98µM*,3.98µM*,-0.1%
COc1cccc(/C=N/n2c(C3CCCCC3)n[nH]c2=S)c1,nt,10µM*,4.47µM*,0.5%
CCCCCS(=O)(=O)CCCCCCCCCCn1c(-c2ccc(O)cc2)c(C)c2cc(O)ccc21,nt,20µM*,?,nt
O=C(NCc1n[nH]c(=S)n1-c1cccc(Cl)c1)c1cccs1,-3.1%,0.3%,-2.4%,-0.8%
O=C1CCC(=O)N1CO,nt,1.4%,-6.0%,nt
COc1cc(NC(=O)Cc2ccccc2)ccc1NC(=O)c1ccco1,-2.7%[46.1 µM],5.5%,39.8%,-0.1%
COc1cc(C(=O)NCc2nnc(SCC(=O)Nc3nc4ccccc4s3)o2)cc(OC)c1OC,-10.6%,-9.0%,0.1%,-0.1%
O=C(NC(=S)Nc1ccc2c(c1)OCO2)c1ccccc1,-13.5%[46.1 µM],?,4.47µM*,2.9%
COC(=O)c1cc(S(=O)(=O)NCc2ccc3c(c2)OCO3)cn1C,nt,0.0%,-2.8%,-0.2%
S=C(N/N=C/c1ccco1)NC1CC2CCC1C2 (centres undefined),nt,2.24µM*,0.562µM*,?
CCn1cc(CNc2nc3nonc3nc2N2CCCCC2)cn1,21.0%,?,7.08µM*,0.4%
CCN(CC)c1ccc(/C=N/NC(=O)CCC(=O)NCc2ccccc2)c(O)c1,2.5%,?,3.16µM*,-0.4%
Cc1ccc(S(=O)(=O)NCCC(=O)Nc2ccc(Cl)c(Cl)c2)cc1C,-7.7%[46.1 µM],11.2µM*,?,-0.5%
Cc1ccc(NC(=S)NCc2ccc3c(c2)OCO3)c(C)c1,-16.4%[46.1 µM],-3.2%[0.365 µM],?,-0.1%
O=[N+]([O-])C(=C1Nc2ccccc2N1)C(Cl)=C(Cl)Cl,21.9%,?,11.2µM*,0.1%
CC(C)Oc1cccc(C(=O)NC(=S)Nc2cccc(NC(=O)c3ccccc3Cl)c2)c1,-34.8%,8.91µM*,11.2µM*,-0.7%
CCc1nc(SCc2ccc(OCC(C)C)cc2)n[nH]1,nt,15.8µM*,?,0.0%
O=C(Nc1ccc(C(=O)N2CCOCC2)cc1)Nc1cccc2ccccc12,-15.8%,2.7%,-4.6%,0.2%

# Source: PubChem BioAssay (National Center for Advancing Translational Sciences (NCATS))
